Screening results as filed in PubChem BioAssay.
D2 ag-1: D2 dopamine receptor (human) agonism. 0.53% of 340,000 active. P14416. AID 485358. activation, % at 2 µM. HEK293 T-REx D2 cells, calcium flux agonist mode;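 active means activation over 3 SD above normal in the single-dose calcium agonist read, cut at about 30% in these data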
Target sequence (P14416 whole entry, looked up): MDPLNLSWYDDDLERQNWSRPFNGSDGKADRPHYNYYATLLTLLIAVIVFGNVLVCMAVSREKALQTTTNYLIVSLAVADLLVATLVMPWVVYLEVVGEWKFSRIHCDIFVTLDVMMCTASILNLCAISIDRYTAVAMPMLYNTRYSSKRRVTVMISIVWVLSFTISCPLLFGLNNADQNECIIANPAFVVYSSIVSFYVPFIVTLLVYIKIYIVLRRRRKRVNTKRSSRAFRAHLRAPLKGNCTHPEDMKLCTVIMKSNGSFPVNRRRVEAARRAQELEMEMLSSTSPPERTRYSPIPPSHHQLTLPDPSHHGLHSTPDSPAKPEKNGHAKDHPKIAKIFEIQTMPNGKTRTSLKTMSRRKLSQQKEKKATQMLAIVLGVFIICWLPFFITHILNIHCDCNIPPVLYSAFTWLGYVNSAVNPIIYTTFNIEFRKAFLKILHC
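Agonism is scored from calcium flux in a force-coupled, inducible HEK293 cell line expressing D2, read kinetically for 180 s after compound addition against dopamine controls.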
D2 antagonist: antagonists of human D2 dopamine receptor; inhibition, % at 10 µM; P14416; HEK293 TREx D2 cells, calcium flux, dopamine EC80; 2% of 340,000 active; in the data active means inhibition above about 30%; inactive means below that, where a call was filed
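Calcium flux kinetic readout in an inducible HEK293 TREx D2 line plated overnight at 30 C. After 180 s compound exposure, an EC80 dopamine challenge follows with another 180 s kinetic read to detect antagonism.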
Apoferritin bind: candidate novel general anesthetic via apoferritin binding. apoferritin/1-aminoanthracene competitive binding, fluorescence. Potency, µM (doses to about 77.5 µM), most hits filed as inhibitors. 0.074% of 350,000 active. AID 485281; active means well fitted inhibition curve with a large enough effect; inconclusive means small, poorly fitted or top-dose-only effect; inactive means no such curve, though single readings can be large or run the other way; further: nearly all actives have a fitted effect of over 20% in size
Target sequence (P02791 2-175 limits assumed): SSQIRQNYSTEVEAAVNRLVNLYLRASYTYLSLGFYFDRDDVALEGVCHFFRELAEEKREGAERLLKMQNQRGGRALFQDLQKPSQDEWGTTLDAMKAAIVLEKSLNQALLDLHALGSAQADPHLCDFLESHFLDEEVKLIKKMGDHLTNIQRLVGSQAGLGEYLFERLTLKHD
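10 uM apoferritin + 50% sat. 1-AMA, PBS; cpd 10 min RT; Ex380/Em535 endpoint; normalized to free probe vs complex; 4-param Hill fit; propofol titration as pos. ctrl.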
D2 PAM-1: D2 dopamine receptor (human) potentiation. P14416. HEK293 T-REx D2, calcium flux, EC20 dopamine potentiation. potentiation, % at 10 µM. 0.34% of 340,000 active;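 active means potentiation over 3 SD above the plate norm, cut at about 30% in these data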
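Using a no-wash calcium dye in inducible, force-coupled HEK293 Trex cells expressing D2, we tracked fluorescence each second for 180 s after compound, then for 180 s after EC20 dopamine to detect augmented signalling.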
D2 PAM-2: potentiates the human D2 dopamine receptor allosterically; potentiation, % (test concentration not listed); DiscoveRx D2 beta-arrestin cells, luminescence, 90 min; 100% = 57 uM dopamine signal; AID 624464; 0.23% of 360,000 active; P14416; in the data active means potentiation above about 50%; inconclusive means mostly about 30% to 49%
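PathHunter D2 cells, attached overnight at 37 deg C, received compound in DMSO plus dopamine at EC20 (50 nM final) for 90 min at 37 deg C. Beta-arrestin recruitment was read as luminescence after 1 h with detection reagent at ambient temperature.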
D2 ag-2: agonists of human D2 dopamine receptor (beta-arrestin); P14416; DiscoveRx PathHunter D2 beta-arrestin, luminescence, 90 min; 100% = 57 uM dopamine signal; activation, % (test concentration not listed); 0.084% of 360,000 active; AID 624465; in the data active means activation above about 40%; inconclusive means between about 15% and that limit
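DiscoveRx PathHunter D2 beta-arrestin cells (2,100/well) attached overnight, then compound-stimulated 90 min at 37 C in HBSS/10 mM HEPES/0.1% Tween-20 buffer; beta-galactosidase complementation read by luminescence after 1 h at ambient temperature. Dopamine 57 uM final (EC100) as control.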
Large screens that a line does not name were inactive. A selection: hits, their analogues and other compounds. The true share with any hit is near 2.5%.

CCN(CC)CCCNC(=O)c1ccccc1NC(=O)C1=CSCCO1	none (no result: D2 ag-1, D2 antagonist, D2 PAM-1)
Cn1cccc1Cc1nnc(SCC(=O)NC2CCCC2)n1CCc1ccccc1	none
Cc1ccc(C)c(S(=O)(=O)Nc2cc3c4c(c2)CC(=O)N4CCC3)c1	none (no result: Apoferritin bind)
O=C(CS(=O)CC(=O)Nc1cnc2ccccc2c1)Nc1ccc(Cl)cc1 (stereo unspecified)	none (no result: D2 ag-1, D2 antagonist, D2 PAM-1)
CC1CCN(C(=O)c2cc(-c3ccc4c(c3)OCO4)on2)CC1	D2 PAM-1 36.2
Cc1ccc(CN2C3CCCC2CC(NC(=O)c2ccc(F)cc2)C3)cc1 (stereo unspecified)	D2 antagonist 92.1
Cc1noc(C)c1COc1ccc(C(=O)OC(C)C(=O)Nc2ccc(N3CCOCC3)cc2)cc1 (stereo unspecified)	D2 antagonist 45
C/C(=N\NC(=O)COc1ccccc1)c1ccc(O)cc1	none
CC(NC(=O)c1cccc(S(=O)(=O)N2CCN(Cc3ccccc3)CC2)c1)c1ccc(Cl)cc1 (stereo unspecified)	D2 antagonist 36 (no result: Apoferritin bind)
CCN1C(=O)OC2(CCCCC2)C1(C)O (stereo unspecified)	D2 PAM-1 41 (no result: D2 PAM-2, D2 ag-2)
Clc1ccc(OCCNCCc2ccccc2)cc1	D2 antagonist 54.3
O=C(CCCCCn1c(=O)[nH]c2ccsc2c1=O)N1CCN(C2CCCCC2)CC1	D2 antagonist 53
Oc1ccc(NCc2ccc(OCc3ccccc3Cl)cc2)cc1	Apoferritin bind inconclusive (no result: D2 antagonist, D2 PAM-2, D2 ag-2)
Cc1ccc(C2CC(C(F)(F)F)n3ncc(C(=O)NCc4ccco4)c3N2)cc1 (stereo unspecified)	D2 antagonist 37, Apoferritin bind inconclusive
COc1ccccc1-n1cnc2c(c1=O)c1nc3ccccc3nc1n2-c1ccc(C)cc1	D2 PAM-1 32.7
Cc1ccc(-n2c(CNc3ccc(F)cc3)nnc2SCC(=O)NCc2ccco2)cc1	D2 antagonist 33.9
CN=c1c([N+](=O)[O-])nn(-c2ccc3c(c2)OCCO3)n1O	D2 ag-2 42
O=C1CC(N2CCC(O)(c3ccc(Br)cc3)CC2)C(=O)N1c1ccc(Cl)cc1 (stereo unspecified)	none
Cc1ccc(-c2ccc(/C=N/NC(=O)c3ccccc3O)o2)cc1	none (no result: D2 PAM-2, D2 ag-2)
COc1ccccc1C=Cc1ccnc2ccccc12	none (no result: D2 ag-1, D2 antagonist, Apoferritin bind, D2 PAM-1)
Cc1oc(-c2ccccc2Cl)nc1CSc1nc2c(c(=O)[nH]1)CCC2	D2 antagonist 35
O=c1[nH]c(N/N=C/c2ccccc2Br)nnc1-c1ccccc1	none
Cc1nc2ccc(NC(=O)c3ccc4ccccc4n3)cc2s1	D2 PAM-1 31.4
COc1ccc(C(O)c2nc(-c3cccc(C(F)(F)F)c3)cs2)cc1 (stereo unspecified)	none (no result: D2 ag-1, D2 antagonist, Apoferritin bind, D2 PAM-1)
O=C(N/N=C\c1c(O)ccc2ccccc12)c1cncc(Br)c1	D2 ag-1 66
Cc1ccn(CC(=O)N2CCCC(N3CCN(c4ccccc4F)CC3)C2)n1 (stereo unspecified)	none
C/C(=N\NC(=O)CC#N)c1ccc(Oc2ccccc2)cc1	D2 PAM-1 38.5
CC(=O)NCCOc1cccc2ccccc12	none (no result: D2 PAM-1)
CC(C)OC(=O)c1c(NC(=O)CCn2nnc3ccccc32)sc2c1CCCC2	D2 antagonist 37 (no result: D2 PAM-1)
CC(=O)c1ccc(NC(=S)N2CCC(Cc3ccccc3)CC2)cc1	D2 antagonist 32.5
CSC1=NSC2=NC(=O)/C(=C/c3coc4ccccc4c3=O)C(=N)N12	D2 ag-1 55.2
Cc1ccc(CN2CCS(=O)(=O)CC2)o1	none (no result: D2 ag-1, D2 antagonist, D2 PAM-1)
COc1ccc(N2CCN(C(=O)c3ccccc3)CC2)c([N+](=O)[O-])c1	none
O=C(N/N=C/C(Br)=C/c1ccccc1)c1ccc([N+](=O)[O-])cc1	D2 antagonist 39
CCCCC(=O)N1CCN(c2ccc(OC)cc2[N+](=O)[O-])CC1	D2 antagonist 30.0
CCCCn1c(N)c(N(CCC(C)C)C(=O)c2cccc(S(=O)(=O)N3CCN(C)CC3)c2)c(=O)[nH]c1=O	D2 antagonist 34.0 (no result: Apoferritin bind)
CC(=O)Nc1ccc(Oc2ccc([N+](=O)[O-])cc2Cl)cc1	Apoferritin bind 16µM
CSc1c(CC(=O)Nc2ccccc2Cl)n(Cc2ccccc2)c2ccccc12	none
O=C(NC1CCN(Cc2ccccc2)CC1)c1ccc2c(c1)OCCCO2	D2 antagonist 30
O=C(Cc1ccccc1)Nc1cccnc1	none
CCCCCCn1ccc(=N)cc1	D2 antagonist 36
COc1ccc(CC(=O)NC(C)(C)CC(C)=O)cc1OC	none
O=[N+]([O-])c1ccc(N2CCN(CCO)CC2)cc1Sc1ccccn1	none
CCCOC1CCCN(C(=O)CCCn2nnnc2CN2CCOCC2)C1 (stereo unspecified)	none
O=C(c1ccccc1)N1CCN(Cc2ccc3c(c2)OCO3)CC1	none
CC1CC(C)(C)NC(=S)N1CC(=O)N1CCN(Cc2ccccc2)CC1 (stereo unspecified)	none
O=C(Nc1ncccn1)c1cc([N+](=O)[O-])cc([N+](=O)[O-])c1	D2 PAM-2 54
O=C(CSCc1ccccc1Cl)NN=C1CCCCCC1	D2 antagonist 38
Cc1cccc[n+]1CC(=O)c1ccc(Cl)cc1	none (no result: D2 ag-1, D2 antagonist, Apoferritin bind, D2 PAM-1)
NS(=O)(=O)c1ccc(NC(=O)Cc2cccs2)cc1	D2 antagonist 38.6
O=C(Nc1nncs1)C1CCCC1	none (no result: D2 ag-1, D2 antagonist, Apoferritin bind, D2 PAM-1)
COc1ccc(CN2CCc3ccccc3C2)c(OC)c1	none
COc1ccc(N2C(=O)C(CC(=O)Nc3ccc(F)cc3)N(Cc3ccc4c(c3)OCO4)C2=O)cc1 (stereo unspecified)	none (no result: D2 antagonist, D2 PAM-2, D2 ag-2)
Nc1cccc(Nc2ncnc3ccccc23)c1	D2 PAM-2 inconclusive
OCC1(Cc2cccc(F)c2)CCN(Cc2ccc3cccc(F)c3n2)CC1	D2 antagonist 39.9
CCOC(=O)c1ccc(NC(=S)N(CCCN2CCCC2)Cc2cccs2)cc1	none
COc1ccc(C2=NS(=O)(=O)N(C)C(C(=O)Nc3ccc4c(c3)OCO4)=C2)cc1	D2 antagonist 64.2, Apoferritin bind inconclusive
C=C(C)c1cccc(C(C)(C)NC(=O)N2CCCC2)c1	none
CCN1CCCC1CNC(=O)c1cc2c(OC)c(OC)c(OC)cc2[nH]1 (stereo unspecified)	D2 antagonist 82.7
O=C(COC(=O)c1cccnc1Cl)c1ccc(Cl)s1	none (no result: D2 ag-1, D2 antagonist, Apoferritin bind, D2 PAM-1)
COc1ccc(S(=O)(=O)Nc2c(C(=O)O)[nH]c3ccccc23)cc1OC	none
